This note sets out measurements from PubChem BioAssay AID1347074 (Center for Chemical Genomics, University of Michigan, 2019).

The campaign covered roughly 47,000 compounds. About 2,800 (6%) were called active. What follows is part of a selection rich in actives, with near analogues and random picks from the rest. Unmarked numbers belong to inactive results. Rule as the data show it: active = z-score above about 3 (passing the limit was not always enough); inactive = the rest.

For this assay, the target named is Endoribonuclease Dicer (Homo sapiens) (UniProt Q9UPY3). In words: Dicer cleavage of pre-miR-21 blockers – biochemical, cat-ELCCA, chemiluminescence, primary screen (AID 1347074).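 Also: plate controls were vehicle for no effect and no enzyme for full effect; higher signal means more uncleaved substrate so more Dicer inhibition.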 The settings on record: cat-ELCCA pre-miR-21 Dicer processing, at 25 µM, hits give high values.
Endoribonuclease Dicer (Homo sapiens), sequence (Q9UPY3 whole entry, looked up): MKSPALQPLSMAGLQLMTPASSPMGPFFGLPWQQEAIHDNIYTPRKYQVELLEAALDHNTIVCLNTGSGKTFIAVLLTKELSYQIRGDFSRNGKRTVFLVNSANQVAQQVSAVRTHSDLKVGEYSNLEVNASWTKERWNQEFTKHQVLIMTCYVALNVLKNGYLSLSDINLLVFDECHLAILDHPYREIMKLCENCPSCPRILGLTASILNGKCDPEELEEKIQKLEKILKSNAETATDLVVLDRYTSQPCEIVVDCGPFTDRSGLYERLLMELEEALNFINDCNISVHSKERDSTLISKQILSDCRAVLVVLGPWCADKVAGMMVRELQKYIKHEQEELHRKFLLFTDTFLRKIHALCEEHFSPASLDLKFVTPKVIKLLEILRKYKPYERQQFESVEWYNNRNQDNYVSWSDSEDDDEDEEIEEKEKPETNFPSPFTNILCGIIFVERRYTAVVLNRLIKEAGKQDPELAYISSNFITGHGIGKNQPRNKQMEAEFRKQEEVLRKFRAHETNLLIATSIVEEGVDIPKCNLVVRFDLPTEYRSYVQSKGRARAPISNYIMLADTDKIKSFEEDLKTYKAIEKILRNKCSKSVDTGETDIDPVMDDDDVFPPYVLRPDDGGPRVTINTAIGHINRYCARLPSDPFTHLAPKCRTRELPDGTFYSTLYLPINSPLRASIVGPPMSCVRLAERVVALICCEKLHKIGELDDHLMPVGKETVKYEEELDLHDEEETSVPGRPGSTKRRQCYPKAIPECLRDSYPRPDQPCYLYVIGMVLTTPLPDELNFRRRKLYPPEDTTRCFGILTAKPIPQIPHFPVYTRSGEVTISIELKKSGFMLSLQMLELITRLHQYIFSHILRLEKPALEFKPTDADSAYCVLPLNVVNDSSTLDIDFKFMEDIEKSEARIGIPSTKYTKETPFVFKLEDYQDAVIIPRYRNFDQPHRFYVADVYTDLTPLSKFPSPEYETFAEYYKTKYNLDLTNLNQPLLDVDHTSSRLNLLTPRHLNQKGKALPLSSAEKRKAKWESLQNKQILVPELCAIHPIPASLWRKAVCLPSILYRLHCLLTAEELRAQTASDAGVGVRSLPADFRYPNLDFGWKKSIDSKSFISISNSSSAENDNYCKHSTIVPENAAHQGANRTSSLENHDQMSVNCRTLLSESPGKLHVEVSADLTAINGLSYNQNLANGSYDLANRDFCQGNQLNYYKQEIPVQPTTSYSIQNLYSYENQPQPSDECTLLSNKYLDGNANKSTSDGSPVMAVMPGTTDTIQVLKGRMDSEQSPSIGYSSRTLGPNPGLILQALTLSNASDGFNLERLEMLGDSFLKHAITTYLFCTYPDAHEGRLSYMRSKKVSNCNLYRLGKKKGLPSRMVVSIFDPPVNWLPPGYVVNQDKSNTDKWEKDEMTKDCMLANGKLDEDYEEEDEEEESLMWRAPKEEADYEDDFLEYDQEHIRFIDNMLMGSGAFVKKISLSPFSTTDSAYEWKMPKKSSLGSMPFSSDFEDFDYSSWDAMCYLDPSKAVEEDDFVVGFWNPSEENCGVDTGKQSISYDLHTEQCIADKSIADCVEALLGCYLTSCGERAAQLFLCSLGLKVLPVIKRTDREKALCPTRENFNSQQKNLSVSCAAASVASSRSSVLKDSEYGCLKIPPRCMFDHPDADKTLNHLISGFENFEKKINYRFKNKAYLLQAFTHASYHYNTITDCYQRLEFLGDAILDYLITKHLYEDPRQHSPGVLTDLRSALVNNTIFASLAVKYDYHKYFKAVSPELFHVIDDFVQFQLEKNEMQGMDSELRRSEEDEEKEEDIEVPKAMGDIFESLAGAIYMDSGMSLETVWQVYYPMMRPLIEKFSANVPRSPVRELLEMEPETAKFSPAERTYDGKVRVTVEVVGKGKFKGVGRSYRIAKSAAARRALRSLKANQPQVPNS
In the case of `O=C1C(=O)N(c2cccnc2)C(c2ccc(Br)cc2)/C1=C(\O)c1ccc(Cl)cc1` (stereo not drawn), the z-score is 0.32.

As to `CCCC1=NN(c2ccc(S(N)(=O)=O)cc2)C(=O)C1`, the z-score was -4.3.

On to `CCC(C)c1ccccc1OCC(O)CN1C(=O)NC(C)(C)C1=O` (stereo not drawn), for which the z-score was 0.96.

Consider `CC(C)(C)OC(=O)NCC(=O)OCc1ccc(CC(=O)O)cc1`, for which the z-score is 3.04 (active).

Take `C=CCOc1ccc(C2c3c(oc4ccccc4c3=O)C(=O)N2c2nncs2)cc1` (stereo not drawn): the z-score was -1.03.

In the case of `CC(C)NC(=S)N/N=C/c1ccn[nH]1`, the z-score was 3.01 (active).

Turning to `COc1ncnc2sc(C(=O)O)c(C)c12`, the z-score is 0.21.

Regarding `CC(C)=NNS(=O)(=O)c1ccc(C)cc1`, the z-score was -6.01.

Take `Cn1nccc1NS(=O)(=O)c1ccc(F)cc1`: the z-score was -0.57.

With `Cc1cc(-c2ccccc2)n2nc(C)cc2n1`, the z-score was 0.05.

For the molecule `CC(CC(=O)O)Oc1ccc(Cl)cc1[N+](=O)[O-]` (stereo not drawn), the z-score was -0.09.

As for `CCc1ccc(C(=O)/C=C/Sc2nc3ccccc3o2)cc1`, the z-score is 1.33.

For `Cc1ccc(N2C(=O)c3oc4cc(C)c(C)cc4c(=O)c3C2c2ccc(O)cc2)nc1` (stereo not drawn), the z-score was 0.43.

With `O=C(c1cccs1)c1nn(-c2ccccc2)c2nc(=O)c(Cc3ccc(Cl)cc3)nn12`, the z-score was -0.23.

As to `CCCc1ccc(C(=O)NNc2ccc(C)cc2C)cc1`, the z-score is 4.39 (active).

On to `COc1ccccc1C1CCN(S(=O)(=O)c2ccc(Oc3c(Cl)cccc3[N+](=O)[O-])cc2)CC1`, for which the z-score was 1.46.

Consider `Cc1ccc(O)c(-c2cnc3ccccc3n2)c1`, for which the z-score is -1.69.

With `COc1cc(C2c3c(oc4ccc(F)cc4c3=O)C(=O)N2Cc2ccccc2)ccc1O` (stereo not drawn), the z-score is 2.47.

As for `O=C1c2oc3ccccc3c(=O)c2C(c2ccccc2F)N1c1nncs1` (stereo not drawn), the z-score is -0.05.

`COc1ccc(-c2n[nH]c(=S)n2-c2ccc(Cl)cc2C)cc1`: the z-score is -1.05.

On to `CCc1[nH]nc2c1C(c1ccc(OC)c(OC)c1)C(C#N)=C(N)O2` (stereo not drawn), for which the z-score was -3.59.

`Cn1c(C(=O)O)ccc1S(=O)(=O)N(Cc1ccccc1)Cc1ccccc1`: the z-score was -0.36.

For `O=C1NC(c2ccccc2)=N/C1=C/c1ccc(F)cc1`, the z-score is 3.84 (active).

As for `O=C(OCCN1CCOCC1)C1(c2ccccc2)CCCCC1`, the z-score was -0.8.

Consider `COC(=O)c1ccc(C2Nc3ccccc3NC3=C2C(=O)CC(c2ccccc2)C3)cc1` (stereo not drawn), for which the z-score was 3.94 (active).

In the case of `CCCc1nnc2n1Nc1nc3ccccc3nc1S2`, the z-score is 0.21.

Turning to `CC(C(=O)N1CCCC1)N1c2cccc3cccc(c23)S1(=O)=O` (stereo not drawn), the z-score is -0.76.

With `CSc1sc(C(=O)Nc2ccc(Cl)cc2)c2c1S(=O)(=O)N(C)c1ccccc1-2`, the z-score was -0.3.

As to `Cc1ccc(S(=O)(=O)Nc2cccc(CCc3ccccn3)c2)cc1`, the z-score was -0.8.

As to `COC(=O)C1=C(C)NC2=C(C(=O)CC(c3ccccc3)C2)C1c1ccc(C)cc1` (stereo not drawn), the z-score is 0.18.

For `Cc1cc(C)c(C#N)c(Sc2ccc(Cl)cc2)n1`, the z-score is -0.54.

With `CCOC(=O)C1=C(N)Oc2c(Br)cc(Cl)cc2C1C(C#N)C(=O)OCC` (stereo not drawn), the z-score is 2.22.

As to `Cc1ccc(S(=O)(=O)Nc2cc(C)cc(C)c2)cc1`, the z-score is 2.36.

Regarding `O=C(O)C1=Cc2cc(Cl)ccc2OC1`, the z-score was 1.52.

Consider `CNNC(=S)Nc1ccc(F)c(C)c1`, for which the z-score is 1.79.

As to `CS(=O)(=O)n1nc(-c2ccccc2)nc1NCc1ccco1`, the z-score is 4.95 (active).

Consider `C(#CCN1CCCCC1)COC(c1ccccc1)c1ccccc1`, for which the z-score is 4.06 (active).

`CCCc1cc(=O)oc2c1c(C)nn2-c1cccc(Cl)c1`: the z-score is -1.83.

As to `Clc1ccc(CNc2nc3ccccc3n2CCN2CCOCC2)cc1`, the z-score was 3.51 (active).

For `Cc1c(Cc2c(F)cccc2Cl)c(=O)oc2cc(OC(=O)c3ccccc3Cl)ccc12`, the z-score is -0.2.

With `O=c1c(-c2ccc(OC3O[C@H](CO)[C@@H](O)[C@H](O)[C@H]3O)cc2)coc2cc(O)cc(O)c12` (stereo partly drawn), the z-score is 0.24.

As to `OC(CN1CCN(C(c2ccccc2)c2ccccc2)CC1)Oc1cccc(C(F)(F)F)c1` (stereo not drawn), the z-score is 2.86.

For `CCCCN(CC)c1ncnc2ccc(C)cc12`, the z-score was 3.53 (active).

Turning to `CC1CCc2c(sc3ncnc(SC(C)C(=O)O)c23)C1` (stereo not drawn), the z-score was -0.91.

On to `O=C(O)CC(CC(=O)Oc1ccccc1N1CCCCC1)c1ccccc1` (stereo not drawn), for which the z-score was 4.46 (active).

`O=S(=O)(c1cccc(-c2cn3ccccc3n2)c1)N1CCCC1`: the z-score was -0.49.

As to `NNC(=O)Cn1nnc(-c2cccc(Cl)c2Cl)n1`, the z-score is 7.9.

On to `O=C(O)c1ccc(N2C(=O)CC(N3CCCCC3)C2=O)cc1` (stereo not drawn), for which the z-score was -0.35.

`COc1ccc(C(=O)COc2cc3c(C(=O)OC(C)C)c(C)oc3cc2Br)cc1`: the z-score was 0.17.

Take `c1ccc(NCc2ccc3c(c2)OCO3)nc1`: the z-score is -1.56.

On to `CCOc1ccc(S(=O)(=O)n2ccnc2)c2ccccc12`, for which the z-score is 3.38 (active).

Take `COc1ccccc1-c1coc2cc(OC(=O)c3ccccc3Cl)ccc2c1=O`: the z-score is 0.93.

For `Oc1ccccc1-c1nc(/C=C/c2ccc(F)cc2)no1`, the z-score was -0.19.

Consider `COc1cccc(C2Oc3ccccc3C3CC(c4ccccc4O)=NN32)c1OC` (stereo not drawn), for which the z-score was 6.13.

For the molecule `CCCCc1ccc(S(N)(=O)=O)cc1`, the z-score was -0.91.

As to `COc1ccc(-c2oc3ncnc(NCCCO)c3c2-c2ccc(OC)cc2)cc1`, the z-score was 0.89.

On to `CC(C)(C)n1cnnc1Sc1ccc([N+](=O)[O-])cn1`, for which the z-score is 2.43.

On to `Clc1ccc(-c2csc(N/N=C\c3ccn[nH]3)n2)cc1`, for which the z-score was 0.61.

As for `O=C(CC1(O)C(=O)N(CCc2ccccc2)c2ccccc21)c1cccc(-n2cccc2)c1` (stereo not drawn), the z-score is -0.51.

`CCCCc1c(COC)nc(-c2ccc(Cl)cc2)[nH]c1=O`: the z-score was 3.16 (active).

In the case of `c1ccc2c(-c3csc(-c4ccc5c(c4)OCCO5)n3)csc2c1`, the z-score is -0.77.

As for `CCc1ccccc1N1CC23C=CC(O2)C(C(=O)OC(C)C)C3C1=O` (stereo not drawn), the z-score is -0.64.

For `O=C(Nc1ccc2c(c1)OCC1CCCN21)C1=Cc2ccccc2OC1` (stereo not drawn), the z-score was 4.37 (active).
